Source: PubChem BioAssay (NCI)
The panel holds about 83,000 compounds, 20% with a hit somewhere; the sample as a whole holds those more often.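 48-hour exposure, single concentration, 96-well plates; percent growth endpoint where 0 means no net growth. Active: below 10.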 A number with no mark means an inactive call. Calls of active or inactive are those of the source.

What was measured:
Experiment in all cases: NCI-60 one-dose screen, 48 h (100 = growth as untreated, 0 = no growth, -100 = all killed)
Conditions in all cases: 10 µM unless noted
NCI-H23 lung = tested on: NCI-H23 lung
NCI-H226 lung = tested on: NCI-H226 lung
NCI-H322M lung = tested on: NCI-H322M lung
HOP-62 NSCLC = tested on: HOP-62 NSCLC
NCI-H460 lung = tested on: NCI-H460 lung
HOP-92 NSCLC = tested on: HOP-92 NSCLC
NCI-H522 lung = tested on: NCI-H522 lung
A549/ATCC NSCLC = tested on: A549/ATCC NSCLC
786-0 renal = tested on: 786-0 renal
COLO 205 colon = tested on: COLO 205 colon
DU-145 prostate = tested on: DU-145 prostate
K-562 leukemia = tested on: K-562 leukemia
MALME-3M melanoma = tested on: MALME-3M melanoma
MDA-MB-231 breast = tested on: MDA-MB-231 breast
RXF 393 renal = tested on: RXF 393 renal
SF-268 CNS = tested on: SF-268 CNS
SF-295 CNS = tested on: SF-295 CNS
SF-539 CNS = tested on: SF-539 CNS
M14 melanoma = tested on: M14 melanoma

## COc1ccc2c(c1)NC(=O)CN2c1nc(C)nc2ccccc12
NCI-H23 lung
  growth: 20.4%
NCI-H226 lung
  growth: 65.8%
NCI-H322M lung
  growth: 42.8%
HOP-62 NSCLC
  growth: 29.2%
NCI-H460 lung
  growth: 2.28% (active)
HOP-92 NSCLC
  growth: -5.74% (active)
NCI-H522 lung
  growth: -21.1% (active)
A549/ATCC NSCLC
  growth: 21.3%
786-0 renal
  growth: 19.8%
COLO 205 colon
  growth: -35% (active)
DU-145 prostate
  growth: -0.215% (active)
K-562 leukemia
  growth: 9.83% (active)
MALME-3M melanoma
  growth: 67.6%
MDA-MB-231 breast
  growth: 11.6%
RXF 393 renal
  growth: 55.1%
SF-268 CNS
  growth: 24.4%
SF-295 CNS
  growth: 14.2%
SF-539 CNS
  growth: -0.932% (active)
M14 melanoma
  growth: 10.8%

## CCN1C(=O)N[C@H]2[C@@H]3NC(=O)c4ccc(Cl)n4[C@@H]3C[C@]21O
NCI-H23 lung
  growth: 6.06% (active)
NCI-H226 lung
  growth: 5.43% (active)
NCI-H322M lung
  growth: 11.7%
HOP-62 NSCLC
  growth: -4.56% (active)
NCI-H460 lung
  growth: 2.06% (active)
HOP-92 NSCLC
  growth: 3.95% (active)
NCI-H522 lung
  growth: -26.9% (active)
A549/ATCC NSCLC
  growth: 9.08% (active)
786-0 renal
  growth: -4.85% (active)
COLO 205 colon
  growth: -29.5% (active)
DU-145 prostate
  growth: 5.1% (active)
K-562 leukemia
  growth: 3.13% (active)
MALME-3M melanoma
  growth: -1.41% (active)
MDA-MB-231 breast
  growth: -3.51% (active)
RXF 393 renal
  growth: 10.2%
SF-268 CNS
  growth: 5.4% (active)
SF-295 CNS
  growth: 0.996% (active)
SF-539 CNS
  growth: -33.5% (active)
M14 melanoma
  growth: -21.3% (active)

## O=C1CCCCN1CCCCC#Cc1ccccc1C#Cc1ccccn1
NCI-H23 lung
  growth: 101%
NCI-H226 lung
  growth: 92%
NCI-H322M lung
  growth: 85.7%
HOP-62 NSCLC
  growth: 101%
NCI-H460 lung
  growth: 115%
HOP-92 NSCLC
  growth: 73.2%
NCI-H522 lung
  growth: 112%
A549/ATCC NSCLC
  growth: 112%
786-0 renal
  growth: 102%
COLO 205 colon
  growth: 103%
DU-145 prostate
  growth: 109%
K-562 leukemia
  growth: 93.6%
MALME-3M melanoma
  growth: 100%
MDA-MB-231 breast
  growth: 102%
RXF 393 renal
  growth: 56.6%
SF-268 CNS
  growth: 107%
SF-295 CNS
  growth: 109%
SF-539 CNS
  growth: 103%
M14 melanoma
  growth: 112%

## COC(=O)CCCCN=Cc1c(O)c(O)c(C(C)C)c2cc(C)c(-c3c(C)cc4c(C(C)C)c(O)c(O)c(C=NCCCCC(=O)OC)c4c3O)c(O)c12
NCI-H23 lung
  growth: 15.6%
NCI-H226 lung
  growth: 41.4%
NCI-H322M lung
  growth: 25.4%
HOP-62 NSCLC
  growth: 27.3%
NCI-H460 lung
  growth: 5.03% (active)
HOP-92 NSCLC
  growth: -10.1% (active)
NCI-H522 lung
  growth: -0.222% (active)
A549/ATCC NSCLC
  growth: 21%
786-0 renal
  growth: 21.7%
COLO 205 colon
  growth: 10.2%
DU-145 prostate
  growth: 24.3%
K-562 leukemia
  growth: 10.3%
MALME-3M melanoma
  growth: 42.5%
MDA-MB-231 breast
  growth: 6.38% (active)
RXF 393 renal
  growth: 8.84% (active)
SF-268 CNS
  growth: 24.2%
SF-295 CNS
  growth: 2.79% (active)
SF-539 CNS
  growth: 24.2%
M14 melanoma
  growth: 22.9%

## CCOC(=O)c1cc(/C(=N\O)c2cc(OC)c(OC)c(OC)c2)n2c(C)cccc12
NCI-H23 lung
  growth: 59.3%
NCI-H226 lung
  growth: 78.8%
NCI-H322M lung
  growth: 59.2%
HOP-62 NSCLC
  growth: 36.2%
NCI-H460 lung
  growth: 15.3%
HOP-92 NSCLC
  growth: 54.6%
NCI-H522 lung
  growth: -3.5% (active)
A549/ATCC NSCLC
  growth: 48%
786-0 renal
  growth: 26.3%
COLO 205 colon
  growth: 21.2%
DU-145 prostate
  growth: 50.1%
K-562 leukemia
  growth: 16.8%
MALME-3M melanoma
  growth: 44.8%
MDA-MB-231 breast
  growth: 48.7%
RXF 393 renal
  growth: 34.5%
SF-268 CNS
  growth: 43%
SF-295 CNS
  growth: 11.3%
SF-539 CNS
  growth: 15.2%
M14 melanoma
  growth: 20.8%

## Cc1c(C2=NNC(c3ccc4c(c3)OCO4)C2)[n+]([O-])c2ccccc2[n+]1[O-] (stereo not drawn)
NCI-H23 lung
  growth: 93.8%
NCI-H226 lung
  growth: 102%
NCI-H322M lung
  growth: 161%
HOP-62 NSCLC
  growth: 92.1%
NCI-H460 lung
  growth: 111%
HOP-92 NSCLC
  growth: 83.6%
NCI-H522 lung
  growth: 95.9%
A549/ATCC NSCLC
  growth: 109%
786-0 renal
  growth: 106%
COLO 205 colon
  growth: 101%
DU-145 prostate
  growth: 103%
K-562 leukemia
  growth: 91.2%
MALME-3M melanoma
  growth: 154%
MDA-MB-231 breast
  growth: 102%
RXF 393 renal
  growth: 96.4%
SF-268 CNS
  growth: 114%
SF-295 CNS
  growth: 105%
SF-539 CNS
  growth: 96.2%
M14 melanoma
  growth: 99.6%

## CNC(=O)c1cc(Oc2ccc3c(c2)sc2nc(-c4ccc(Cl)cc4)cn23)ccn1
NCI-H23 lung
  growth: 72.6%
NCI-H226 lung
  growth: 38.9%
NCI-H322M lung
  growth: 92.9%
HOP-62 NSCLC
  growth: 62.5%
NCI-H460 lung
  growth: 81.8%
HOP-92 NSCLC
  growth: 76.8%
NCI-H522 lung
  growth: 61.7%
A549/ATCC NSCLC
  growth: 79.4%
786-0 renal
  growth: 77.9%
COLO 205 colon
  growth: 114%
DU-145 prostate
  growth: 96.3%
K-562 leukemia
  growth: 85.8%
MALME-3M melanoma
  growth: 72.7%
MDA-MB-231 breast
  growth: 77%
RXF 393 renal
  growth: 83.5%
SF-268 CNS
  growth: 63.3%
SF-295 CNS
  growth: 80.1%
SF-539 CNS
  growth: 76%
M14 melanoma
  growth: 94.7%
